PostGolgi ctrl: growth of the yeast control strain, post-Golgi counter-screen | efflux-deficient yeast background strain, growth absorbance A615, 16 h | inhibition, % at 10 µM | 98,000 tested, 5% active
CYP2C9 activ: increases human cytochrome P450 2C9 activity. P11712. recombinant CYP2C9, luciferin-H conversion, luminescence; active compounds read high; factor 1 = untreated enzyme, 0 = blocked. activation factor at 5 µM. 96,000 tested, 1.4% active. AID 1024;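 active means activation factor of 2 or more for CYP2C9 at a 5 µM dose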
CYP2C19 act: cytochrome P450 2C19 (human) activation; 96,000 tested, under 10 active; AID 1025; P33261; recombinant CYP2C19, luciferin-H EGE luminescence; active compounds read high; 0 = fully inhibited enzyme, 1 = untreated enzyme; activation factor at 5 µM;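 active means activation factor of at least 2 at 5 µM in the primary screen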
Target sequence (P33261 whole entry, looked up): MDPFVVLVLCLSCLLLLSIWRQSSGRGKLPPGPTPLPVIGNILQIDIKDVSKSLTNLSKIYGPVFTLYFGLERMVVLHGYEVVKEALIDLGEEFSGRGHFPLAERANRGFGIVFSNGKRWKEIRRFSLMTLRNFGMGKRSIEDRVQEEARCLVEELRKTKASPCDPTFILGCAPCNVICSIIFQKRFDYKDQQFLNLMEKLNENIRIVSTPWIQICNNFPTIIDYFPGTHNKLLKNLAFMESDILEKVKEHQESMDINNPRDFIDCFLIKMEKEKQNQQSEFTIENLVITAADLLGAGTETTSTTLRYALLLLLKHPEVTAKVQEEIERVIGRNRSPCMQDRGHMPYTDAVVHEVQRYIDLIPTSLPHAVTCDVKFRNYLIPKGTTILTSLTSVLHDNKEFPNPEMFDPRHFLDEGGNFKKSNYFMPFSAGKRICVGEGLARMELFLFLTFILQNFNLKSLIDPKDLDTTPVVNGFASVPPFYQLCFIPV
CYP2C9 inhib: inhibitors of human CYP2C9; P11712; CYP2C9 Supersomes, luciferin-H conversion, luminescence; inhibition, % at 5 µM; 96,000 tested, 20% active; AID 777;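 active means blocking of liver enzyme CYP2C9 beyond about 50% at 5 µM, limit read from the data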
CYP2C19 inhib: human CYP2C19 inhibition; P33261; CYP2C19 Supersomes, luciferin-H EGE luminescence, 30 min; inhibition, % at 5 µM; 96,000 tested, 21% active; AID 778;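 active means CYP2C19 inhibition above a set limit at 5 µM in the primary screen, cut at about 50% in these data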
PostGolgi yeast: growth inhibition of a yeast mutant, post-Golgi transport screen; inhibition, % at 10 µM; post-Golgi transport phenotypic cell assay; 98,000 tested, 0.9% active;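 further: yeast cells grown in 1536-well plates; yeast grown about 18 h at 30C before absorbance read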
Of the large screens only hits and unclear results are named; the others gave an inactive call. Hits are enriched below; roughly 32% of the tested compounds scored in any of these assays. Unless noted, no stated cut-off is given here; in the data, active means inhibition above about 30%; inactive means the rest.

CC(C)c1ccc(-c2nnn(Cc3nc4ccccc4s3)n2)cc1	CYP2C9 inhib 51.1
Cc1ccc(OCC2Cn3c(nc4c3c(=O)[nH]c(=O)n4C)O2)cc1 (stereo not given)	none
O=C(CCNS(=O)(=O)c1cccc2nonc12)N1CCN(c2cccc(Cl)c2)CC1	CYP2C19 inhib 68.2
Cc1cc(C)nc(SCc2ccc3nonc3c2)n1	none
CS(=O)(=O)N1CCc2cc(S(=O)(=O)Nc3ccc4c(c3)OCCO4)ccc21	CYP2C19 inhib 99
COc1ccc(-c2nc(-c3ccccc3)c(-c3cc([N+](=O)[O-])ccc3C)[nH]2)cc1O	PostGolgi ctrl 31.4, CYP2C9 inhib 73.7, CYP2C19 inhib 77.1
CCOC(=O)NCC(C#CCN(CC)CC)N(CC)CC (stereo not given)	PostGolgi ctrl 42
C=CCn1c(C#N)c(N)sc1=N	none
Oc1c(Br)cc(C2N=C(c3ccccc3)NO2)cc1Br (stereo not given)	none
CCn1c(=O)c(C(=O)NCc2cccnc2)c(O)c2ccccc21	CYP2C9 inhib 72
Cc1cc(C)c(C(N)=O)c(NC(=O)Nc2ccccc2)n1	none
O=c1[nH]nc(Cc2ccc(Cl)cc2Cl)c2ccccc12	PostGolgi ctrl 46.9
COC(=O)c1ccc(N2CCCCC2)c(NS(=O)(=O)c2ccc(C)cc2)c1	PostGolgi ctrl 30.1, CYP2C9 inhib 86.9
O=C(C1=C(O)C(=O)N(Cc2ccco2)C1c1ccccc1)c1cccs1 (stereo not given)	none
O=C(Nc1ccccc1Cl)N1CCN(c2ccc3nnc(-c4ccccc4)n3n2)CC1	CYP2C9 inhib 88.6, CYP2C19 inhib 68.6
COC(=O)C1=C(C)NC(=O)NC1c1ccc(OCC(=O)N2CCCCC2)cc1 (stereo not given)	none
O=C(C1CC(c2ccc(F)cc2)=NO1)N1CCCc2ccccc21 (stereo not given)	CYP2C9 activ 2.4, CYP2C19 inhib 52
Cc1cccc(N2CCN(C(=O)c3cc4c(=O)n(C)c5ccccc5c4n3C)CC2)c1C	PostGolgi ctrl 40
CCNC(=O)CN(c1ccc(C)cc1)S(=O)(=O)c1ccccc1	none
COc1cc(C(=O)NC2CCN(Cc3nnnn3Cc3cccs3)CC2)cc(OC)c1OC	none
O=C(CN1CCC(C(=O)c2ccc(Cl)cc2)CC1)Nc1ccc2c(c1)OCCO2	CYP2C9 inhib 58.0
COc1cccc(OCc2cc(/C=N/NC(=O)c3ccn[nH]3)ccc2OC)c1	PostGolgi ctrl 33.4
COc1ccc(NC2c3ccccc3C(=O)N2c2ccccn2)cc1Cl (stereo not given)	PostGolgi ctrl 47, CYP2C9 inhib 61, CYP2C19 inhib 76
OCCNCc1cc(Br)ccc1OCc1ccc(Cl)cc1	CYP2C19 inhib 53
O=S(=O)(N1CCCCCC1)N1CCN(S(=O)(=O)N2CCCCC2)CC1	none
CCCCC1CCC(C(=O)NC2CCS(=O)(=O)C2)CC1 (stereo not given)	none (no result: CYP2C9 activ, CYP2C19 act, CYP2C9 inhib, CYP2C19 inhib)
O=C(CCNS(=O)(=O)c1ccc2c(c1)CCC(=O)N2)NCc1ccc2c(c1)OCO2	none
COc1ccc(NC(=O)N2CCC(NC(=O)c3ccco3)CC2)cc1	none
CC(C)(C)C(=O)CC1(O)C(=O)N(Cc2ccc(Cl)cc2)c2ccccc21 (stereo not given)	none
COc1ccc(C(=O)N2CCCC(c3nc(-c4ccc(OC)c(OC)c4)no3)C2)c(OC)c1 (stereo not given)	CYP2C9 inhib 61.4
COc1ccc(C(=O)NCC(=O)Nc2ccccc2)cc1OC	none
COc1ccccc1NC(=O)COc1cc(C)nc(C(C)C)n1	PostGolgi ctrl 38
Cc1cc(C)c2c(c1)SC1=NC(c3ccccc3)(C(F)(F)F)NC(=O)N12 (stereo not given)	PostGolgi ctrl 43
Cc1nc(SCC(=O)NCc2ccco2)c2c(C)c(C)sc2n1	none
CC(C)c1ccc(NC(=O)CSc2nnc(-c3ccccn3)n2C)cc1	none
C=CCc1ccc(OCC(O)CN2CCC(Cc3ccccc3)CC2)c(OC)c1 (stereo not given)	PostGolgi ctrl 62.6, CYP2C19 inhib 54.6, PostGolgi yeast 98.0
CN(C)c1nc(SCCOC(=O)c2ccccc2)nc(N(C)C)n1	CYP2C9 inhib 62, CYP2C19 inhib 99
COc1ccc2c(c1)c(=O)cc(C)n2CC(=O)NCc1ccco1	none
COc1ccccc1-c1ccc(=O)n(CC(=O)NCc2ccc3c(c2)OCO3)n1	CYP2C19 inhib 55.8
O=C(O)CSCC(=O)Nc1ccc(C2CCCCC2)cc1	CYP2C9 inhib 64.3
Cc1cccc(C)c1OCC(=O)NNC(=O)c1ccoc1C	none
Cc1ccc(SCC(=O)NCC(C)C)cc1	CYP2C9 inhib 50, CYP2C19 inhib 75
COc1cccc(C2C(C(=O)Nc3ccc(C)cc3C)=C(C)Nc3ncnn32)c1OC (stereo not given)	none
Cn1c(SCC(=O)C(C)(C)C)nnc1-c1ccncc1	CYP2C9 inhib 63, CYP2C19 inhib 87
C=CCn1c(-c2cccn(Cc3ccc(Cl)cc3Cl)c2=O)n[nH]c1=S	CYP2C19 inhib 80.2
C=CCn1c(CSCc2ccc(C)cc2)nnc1SCC(=O)NCc1ccccc1	CYP2C9 inhib 79, CYP2C19 inhib 80
CC1=C(C(=O)Nc2ccccc2)C(c2ccc(C)o2)n2ncnc2N1 (stereo not given)	none
Cc1ccc(OCc2nnc(SCC(=O)NCc3ccccc3)n2C)cc1	none
CC1(c2ccccc2)CC(C)(C)N2C(=O)C3(C(C#N)=C(N)Oc4cc(O)ccc43)c3cccc1c32 (stereo not given)	none
COC(=O)CN(c1nc(C)c(Br)c(OC)n1)S(=O)(=O)c1ccc(C)cc1	CYP2C9 inhib 89, CYP2C19 inhib 90
Cc1cc(C)n(-c2c(F)c(F)c(CN3CCCCC3)c(F)c2F)n1	none
O=C(c1ccccc1F)N1CCc2ccccc21	CYP2C9 activ 3.5, CYP2C19 inhib 61.5 (no result: PostGolgi ctrl, PostGolgi yeast)
COc1ccc(N2CCN(C(=O)c3ccc(C)c(Cl)c3)CC2)cc1	none
Cc1c(C)n(C(=O)CSc2nc3ccccc3[nH]2)c2ccccc12	PostGolgi ctrl 31, CYP2C9 inhib 94, CYP2C19 inhib 95
Cc1nc2ccc(NC(=O)c3ccc(Cl)s3)cc2s1	none
O=C1C(=O)N(CCCN2CCOCC2)C(c2cccs2)/C1=C(/O)c1ccc2c(c1)OCO2 (stereo not given)	none (no result: CYP2C9 activ, CYP2C19 act, CYP2C9 inhib, CYP2C19 inhib)
